The campaign covered roughly 5,500 compounds. About 2,000 (36%) were called active. Roughly 18% stayed inconclusive and do not appear here. No stated cut-off is given here; in the data, active means normalized growth mostly below about 0.91 (no sharp cut-off); inconclusive means no clear call, values can overlap the other calls; inactive means mostly above about 0.92. This is one part of the list.
Assay: chemical genetic growth profiling, strain panel (AID 1159580);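 further: tested at 20 µM; growth read once vehicle control cultures reached saturation at 30 °C; 1 = growth at the plate median or of vehicle wells; lower values mean less growth of the strain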
Conditions: growth OD

Measured: normalized growth

CCc1cc(C(N)=S)ccn1
inactive: S. cerevisiae deletion strains, locus YJR066W, strain TOR1, hits give low values 1 | S. cerevisiae deletion strains, locus YKL009W, strain mrt4, hits give low values 0.966 | S. cerevisiae deletion strains, locus YKL068W, hits give low values 0.975 | S. cerevisiae deletion strains, locus YKL085W, strain MDH1 (second series), hits give low values 0.964 | S. cerevisiae deletion strains, locus YKL085W, strain MDH1, hits give low values 0.964 | S. cerevisiae deletion strains, locus YKL160W, strain elf1, hits give low values 1.05 | S. cerevisiae deletion strains, locus YKL190W, strain CNB1, hits give low values 0.991 | S. cerevisiae deletion strains, locus YKR001C, strain vps1, hits give low values 0.955 | S. cerevisiae deletion strains, locus YKR026C, strain gcn3, hits give low values 1 | S. cerevisiae deletion strains, locus YKR091W, strain srl3, hits give low values 1.01 | S. cerevisiae deletion strains, locus YLL001W, strain dnm1, hits give low values 1.04 | S. cerevisiae deletion strains, locus YLL026W, hits give low values 1 | S. cerevisiae deletion strains, locus YLL041C, strain sdh2, hits give low values 1 | S. cerevisiae deletion strains, locus YLR027C, strain aat2, hits give low values 0.987 | S. cerevisiae deletion strains, locus YLR039C, strain RIC1, hits give low values 0.939 | S. cerevisiae deletion strains, locus YLR058C, strain SHM2, hits give low values 0.978 | S. cerevisiae deletion strains, locus YLR102C, strain apc9, hits give low values 0.994 | S. cerevisiae deletion strains, locus YLR113W, strain HOG1, hits give low values 1.04 | S. cerevisiae deletion strains, locus YLR221C, strain rsa3, hits give low values 1.02 | S. cerevisiae deletion strains, locus YLR258W, strain gsy2, hits give low values 1 | S. cerevisiae deletion strains, locus YLR262C, strain YPT6 (second series), hits give low values 1.04 | S. cerevisiae deletion strains, locus YLR262C, strain YPT6, hits give low values 0.937 | S. cerevisiae deletion strains, locus YLR268W, strain sec22, hits give low values 0.977 | S. cerevisiae deletion strains, locus YLR320W, strain mms22, hits give low values 1.04 | S. cerevisiae deletion strains, locus YLR330W, strain CHS5, hits give low values 0.984 | S. cerevisiae deletion strains, locus YLR342W, strain FKS1 (second series), hits give low values 1.03 | S. cerevisiae deletion strains, locus YLR342W, strain FKS1, hits give low values 1.01 | S. cerevisiae deletion strains, locus YLR357W, strain rsc2, hits give low values 0.99 | S. cerevisiae deletion strains, locus YLR370C, strain arc18, hits give low values 1 | S. cerevisiae deletion strains, locus YLR371W, strain rom2, hits give low values 0.991 | S. cerevisiae deletion strains, locus YLR384C, strain iki3, hits give low values 1 | S. cerevisiae deletion strains, locus YLR418C, strain cdc73, hits give low values 0.999 | S. cerevisiae deletion strains, locus YML016C, strain PPZ1, hits give low values 0.99 | S. cerevisiae deletion strains, locus YML032C, strain rad52, hits give low values 0.973 | S. cerevisiae deletion strains, locus YML120C, strain ndi1, hits give low values 1.02 | S. cerevisiae deletion strains, locus YML124C, strain tub3, hits give low values 0.987 | S. cerevisiae deletion strains, locus YMR058W, strain fet3, hits give low values 1.01 | S. cerevisiae deletion strains, locus YMR078C, strain ctf18, hits give low values 0.978 | S. cerevisiae deletion strains, locus YMR125W, strain sto1, hits give low values 1 | S. cerevisiae deletion strains, locus YMR129W, hits give low values 0.996 | S. cerevisiae deletion strains, locus YMR205C, strain PFK2, hits give low values 1.07 | S. cerevisiae deletion strains, locus YMR223W, strain ubp8, hits give low values 1.03 | S. cerevisiae deletion strains, locus YMR231W, strain pep5, hits give low values 1 | S. cerevisiae deletion strains, locus YMR263W, strain SAP30, hits give low values 0.982 | S. cerevisiae deletion strains, locus YMR307W, strain GAS1, hits give low values 1.06 | S. cerevisiae deletion strains, locus YNL067W, strain RPL9B, hits give low values 0.954 | S. cerevisiae deletion strains, locus YNL071W, strain lat1, hits give low values 1.01 | S. cerevisiae deletion strains, locus YNL128W, strain TEP1, hits give low values 0.985 | S. cerevisiae deletion strains, locus YNL183C, strain NPR1, hits give low values 0.999 | S. cerevisiae deletion strains, locus YNL209W, strain ssb2, hits give low values 1.01 | S. cerevisiae deletion strains, locus YNL233W, strain BNI4, hits give low values 0.963 | S. cerevisiae deletion strains, locus YNL248C, strain rpa49, hits give low values 1 | S. cerevisiae deletion strains, locus YNL250W, strain rad50, hits give low values 0.964 | S. cerevisiae deletion strains, locus YNL271C, strain bni1, hits give low values 0.971 | S. cerevisiae deletion strains, locus YNL298W, strain CLA4, hits give low values 0.978 | S. cerevisiae deletion strains, locus YNL307C, strain MCK1, hits give low values 0.985 | S. cerevisiae deletion strains, locus YNL322C, strain KRE1 (second series), hits give low values 1.03 | S. cerevisiae deletion strains, locus YNR049C, strain mso1, hits give low values 1 | S. cerevisiae deletion strains, locus YNR052C, strain pop2, hits give low values 0.993 | S. cerevisiae deletion strains, locus YOL006C, strain TOP1, hits give low values 0.995 | S. cerevisiae deletion strains, locus YOL012C, strain htz1 1.05 | S. cerevisiae deletion strains, locus YOL147C, strain pex11, hits give low values 0.988 | S. cerevisiae deletion strains, locus YOR001W, strain rrp6, hits give low values 0.965 | S. cerevisiae deletion strains, locus YOR061W, strain CKA2, hits give low values 0.96 | S. cerevisiae deletion strains, locus YOR069W, strain VPS5, hits give low values 0.998 | S. cerevisiae deletion strains, locus YOR070C, strain gyp1, hits give low values 1.01 | S. cerevisiae deletion strains, locus YOR080W, strain dia2, hits give low values 0.998 | S. cerevisiae deletion strains, locus YOR083W, strain WHI5, hits give low values 1.05 | S. cerevisiae deletion strains, locus YOR106W, strain vam3, hits give low values 1.06 | S. cerevisiae deletion strains, locus YOR136W, strain idh2, hits give low values 0.984 | S. cerevisiae deletion strains, locus YOR144C, strain elg1, hits give low values 0.985 | S. cerevisiae deletion strains, locus YOR184W, strain ser1, hits give low values 1.01 | S. cerevisiae deletion strains, locus YOR231W, strain MKK1, hits give low values 1.07 | S. cerevisiae deletion strains, locus YOR265W, strain rbl2, hits give low values 1.03 | S. cerevisiae deletion strains, locus YOR270C, strain vph1, hits give low values 1.03 | S. cerevisiae deletion strains, locus YOR290C, strain snf2, hits give low values 1.01 | S. cerevisiae deletion strains, locus YOR316C, strain cot1, hits give low values 0.981 | S. cerevisiae deletion strains, locus YPL051W, strain arl3, hits give low values 0.998 | S. cerevisiae deletion strains, locus YPL078C, strain atp4, hits give low values 1.01 | S. cerevisiae deletion strains, locus YPL106C, strain sse1, hits give low values 1.02 | S. cerevisiae deletion strains, locus YPL240C, strain hsp82, hits give low values 0.982 | S. cerevisiae deletion strains, locus YPL256C, strain CLN2, hits give low values 1.15 | S. cerevisiae deletion strains, locus YPR119W, strain clb2, hits give low values 0.986 | S. cerevisiae deletion strains, locus YPR141C, strain kar3, hits give low values 0.974 | S. cerevisiae deletion strains, locus YPR163C, strain tif3, hits give low values 0.986 | S. cerevisiae deletion strains, locus YPR167C, strain met16, hits give low values 0.989 | S. cerevisiae deletion strains, strain wtn01, hits give low values 0.995 | S. cerevisiae strains, strain wild type, hits give low values 0.986
